Tg IFNy HTS: T. gondii growth inhibition with IFN-gamma, primary screen, cell-based | 69,000 compounds, 3.8% hits | activity change, negative = inhibition, % (test concentration not listed) | Toxoplasma gondii growth in IFN-gamma-treated host cells; stronger effect = lower value | AID 1259416, 2018; in the data active = activity change below about -70%, passing the limit was not always enough;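 note: host cells are HeLa cells infected with Toxoplasma gondii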
The depositor's hits bear a star; ! = a repeat was not active. The full list was thinned out, with hits kept by preference.

SMILES | Tg IFNy HTS
Cc1cccc(CN2CC3(CCN(Cc4nccs4)CC3)OCC2=O)n1 | 6.0
FC(F)(F)c1cccc(-c2nnc(C3c4ccccc4Oc4ccccc43)o2)c1 | -98.9*
CN(C(=O)c1ccc(-c2nnn(C)n2)cc1)C1Cc2ccccc2C1 | 17.7
COc1cccc(-c2ccc3c(c2)O[C@@H](CN(C)Cc2cccnc2)[C@H](C)CN([C@@H](C)CO)S3(=O)=O)c1 | -95.2*
COCCN(CC(=O)Nc1cccc(C)c1C)C1CCN(C)CC1 | -2.1
NC(=S)c1cc(-c2ccccc2)c(C(F)(F)F)s1 | -93.5*
c1cnc(NC2CCN(c3ncnc4c3CCNC4)CC2)nc1 | -35.0
Cc1cc(-c2cnc(N3CCOCC3)nc2C2CCN(CC3CCC=CO3)CC2)on1 (stereo not given) | 38.3
C[C@@H]1CN([C@@H](C)CO)C(=O)CCCn2nncc2CO[C@H]1CN(C)C(=O)Nc1ccccc1C(F)(F)F | 39.3
COc1cc(C(=O)N2CCc3c([nH]c4ccccc34)C2c2ccc(SC)cc2)cc(OC)c1OC (stereo not given) | -60.1
CCn1c2c(ccc1=O)CC(N)CC2 (stereo not given) | -15.6
O=c1[nH]c2ccc(NCC#Cc3ccccc3)cc2[nH]1 | -83.5*
CCc1ccc(C(=O)Nc2ccc(-c3nc(Cn4nc(C)cc4C)c(C)o3)cc2)cc1 | -61.5
CC1c2ncc(Cn3cccn3)n2CCN1CC1CCOCC1 (stereo not given) | 125.4
CCC(C)NCCOCCOc1ccc(Cl)c2ccccc12 (stereo not given) | -93.9*
CC(C)n1cnc2c(-c3cccnc3)nc(C3CCN(Cc4ccccn4)CC3)cc21 | -34.9
Cn1cc(-c2cnc(-c3cccnc3)nc2)cc1C(=O)NCC(C)(C)CO | 399.5
CC[C@H](CO)Nc1nc(Nc2cccc(-c3ccccn3)c2)c2ncn(C(C)C)c2n1 | -79.2*
CC(=O)N1CCC(C(=O)NCc2ccccc2)(N(C(=O)c2ccc(C)cc2)c2ccc(C(C)C)cc2)CC1 | -97.5*
COc1ccc(NC(NC(=O)c2ccccc2)C(=O)c2cccs2)cc1 (stereo not given) | 20.2
CCCCNC(=O)c1nc(Nc2cccc(C)c2)c2ccccc2n1 | -56.7
O=C1CCc2cc(NC(=O)c3ccc(C(F)(F)F)cc3)ccc2N1 | 13.2
CCOc1ccc(-c2nc(Cn3ccn4nc(-c5ccc(C)cc5)cc4c3=O)c(C)o2)cc1OC | 82.8
CC(=O)Oc1ccc2c(c1)CCC1C2=CCC2(C)C(OC(C)=O)CCC12 (stereo not given) | -92.4*
COCCn1c(C)cc2cc(NC(=O)C(C)Sc3nc(C)c(C)c(=O)[nH]3)ccc21 (stereo not given) | 12.0
SMILES | Tg IFNy HTS
Cc1nc2sc(C(=O)c3ccc(Br)cc3)c(N)c2c(C)c1C | -95.3*
CN(Cc1cc(-c2ccccn2)no1)Cc1ncccc1C(=O)O | -3.7
Fc1cnc(N2C[C@H](Oc3ncccc3F)[C@@H]3OCCC[C@@H]32)nc1 | -17.8
c1ccc(-c2nc3ccccc3[nH]2)cc1 | 167.0
CCOc1ccc(C2c3[nH]c4ccccc4c3CCN2C(=O)c2cc(OC)c(OC)c(OC)c2)cc1 (stereo not given) | 247.3
Cc1cc(C)nc(N2CC(n3nc(C)cc3C)C2)n1 | 3.7
COc1ccc(S(=O)(=O)Nc2ccc3c(c2)C(=O)N([C@@H](C)CO)C[C@@H](C)[C@H](CN(C)C(=O)Nc2c(C)noc2C)OCCCC[C@@H](C)O3)cc1 | 79.5
CCOc1ccc(-c2nc(CN3C(=O)C(O)(c4ccccc4)c4ccccc43)c(C)o2)cc1 (stereo not given) | 8.6
COc1ccc(Cl)cc1C(=O)NCCc1ccc(C(=O)O)cc1 | 13.7
Cc1ncc(CN(C)Cc2ccc(-n3cccn3)cc2)n1C | 1.7
Cc1ccc(-c2nc(C(=O)NC(C)C)c3n2CCCCC3)cc1 | -78.1*
COc1ccccc1NC(=O)N1C[C@@H]2N[C@H](C1)C2c1ccc(-c2cccc(C#N)c2)cc1 (stereo not given in full) | -33.1
O=C(C1CC1)N1CCC2(C1)c1ccccc1S(=O)(=O)N2Cc1ccc(F)cc1 (stereo not given) | 93.3
COc1ccccc1C1(NC(=O)Cn2c(C(F)(F)F)nc3ccccc32)CCCC1 | -13.5
CCn1c(CC2CCNCC2)nn(CC2CC(c3ccccc3)=NO2)c1=O (stereo not given) | -3.5
c1ccc2c(c1)CC(Nc1nc(C3CCCC3)nc3c1CNC3)CO2 (stereo not given) | 2.2
CCn1c(-c2cc(NC(=O)c3cncc(Br)c3)n[nH]2)cc2c(OC)cccc21 | -96.6*
O=C(Nc1n[nH]c(-c2ccco2)n1)N1CC=C(c2ccccc2)CC1 | -1.3
Cc1cc(C)c(S(=O)(=O)NCCCn2ccnc2)c(C)c1 | -35.8
CCc1ccc(CN(Cc2ccccc2OC)C2CC2)nc1 | -32.3
COCCC(=O)N1CCC2(CCC(COCC3CC3)N2C)CC1 (stereo not given) | 0.0
CCN1CCCC1CNC(=O)Cn1cccc1-c1nc(-c2ccccc2)cs1 (stereo not given) | 7.2
CCc1ccc(S(=O)(=O)N2CCc3nc(-c4cccc(OC)c4)sc3C2)cc1 | -46.3
Cc1ccc(-c2cc(C(N)=O)ccn2)c(-n2nc(C)cc2C)c1 | 4.6
Cc1cccc(N2CC3(CCN(C(=O)c4cccc5cccnc45)C3)CC2=O)c1 (stereo not given) | 4.3
SMILES | Tg IFNy HTS
CC(C)n1nc(-c2ccc3oc(N)nc3c2)c2c(N)ncnc21 | -82.9*
CCN1c2cc(C)ccc2-n2cccc2C12CCN(C(=O)NCc1ccc(C)cc1)CC2 | -62.3
Cn1ccc(C(=O)N2CCCC(c3cc4ncccc4[nH]3)C2)n1 (stereo not given) | 7.1
O=C([C@@H]1CCO[C@@H]2CCN(Cc3cccc(F)c3)C[C@H]21)N1CCCO1 | 12.5
COc1cccc(-c2nc(C)c(-c3ccc(SCc4ccc(C)cc4)nn3)s2)c1 | 1.1
CCN1CC(=O)NCC12CCN(C(=O)Nc1cccc(OC)c1)C2 (stereo not given) | 4.1
Cc1cccc(N2CCN(C(c3ccccc3)c3nnnn3Cc3ccco3)CC2)c1C (stereo not given) | -12.9
C[C@H](CO)N1C[C@H](C)[C@H](CN(C)CC2CC2)OCCCC[C@H](C)Oc2ccc(NC(=O)c3ccccc3)cc2C1=O | -83.4*
Cc1ccc2c(c1)C(=O)CC1(CCN(C(=O)C3CCCC3)CC1)O2 | -4.2
O=C1CC2(CCN(C(=O)c3ccccc3C3CCNC3)CC2)CN1 (stereo not given) | -5.4
COc1ccccc1NC(=O)c1sc2nc(-c3cc4cccc(OC)c4oc3=O)[nH]c(=O)c2c1C | 5.0
COc1ccc2c(cc(C(=O)NCc3cc(N(C)C)nc(-c4cccnc4)n3)n2C)c1OC | -25.4
COc1ccc(-c2nc3c(s2)CN(C(=O)Nc2ccc(Br)cc2)CC3)cc1 | -92.5*
CC(C)(C)c1ccc(S(=O)(=O)N2CCc3nc(-c4ccccc4)sc3C2)cc1 | 8.0
CCN1c2cc(C)ccc2-n2cccc2C12CCN(C(=O)c1ccccc1Br)CC2 | -1.5
Cc1cc(C)cc(CSCC(=O)N2CCC3(CN(C)C(=O)O3)C2)c1 (stereo not given) | 21.4
CCc1oc2c(-n3cnnc3)cccc2c1C | -10.0
CC(C)Cn1cncc1CNC(=O)c1cccc2ccnn12 | 1.8
Cc1cc(C)n(C2CCN(Cc3nc(-c4ccc(Cl)cc4)no3)C2)n1 (stereo not given) | -46.7
COc1ccc(-c2nn3c(Cn4nnc5ccccc54)nnc3s2)cc1 | 7.0
O=C1C(=O)N2C(=C1C(=O)N1CCCCCC1)c1ccccc1CC21CCCC1 | 117.3
COc1cc2c(c(OC)c1OC)-c1ccc(OC)c(=O)cc1C(NC(C)=O)CC2 (stereo not given) | -78.7*
